Data on 71 molecules can be found in ChEMBL document CHEMBL4513216, “Probing the Open Global Health Chemical Diversity Library for Multistage-Active Starting Points for Next-Generation Antimalarials” (ACS Infect Dis, 2020).

The structures appear in SMILES notation. Among all 69,000 compounds or so, about 8,600 (12%) showed an effect of 50% or more. This excerpt belongs to a sample that is enriched for strong results.

The subject of this experiment is Plasmodium berghei. In words: Screen against P. berghei liver stage (PbLuc), transformed with Luciferase, at 10uM. It counts as functional, HepG2. As to conditions: tested at 10 uM.
Take `COc1cccc(CC(=O)N2CCCC(n3nc(C)cc3C)C2)c1` (stereo unspecified): the INHIBITION came out at 5.03%.

On to `CN(CC1COc2ccccc2O1)C(=O)NCCCn1cccn1` (stereo unspecified), for which the INHIBITION was -14.4%. Regarding `Cc1cn[nH]c1C1CCCCN1C(=O)CCc1c(C)n[nH]c1C` (stereo unspecified), the INHIBITION was 33.7%. As for `Cc1nc(C(C)(C)C)sc1C(=O)NCCn1ccnc1`, the INHIBITION was 30.9%. Regarding `CCc1nc(C2CCCN(C(=O)c3ccccc3O)C2)no1` (stereo unspecified), the INHIBITION was found to be 37.9%. As to `CCn1c(C2CCCN2Cc2noc(C(C)(C)C)n2)nc2ccccc21` (stereo unspecified), the INHIBITION is -12.1%. On to `CCOc1cc(NC(=O)C2CC(=O)N(c3cccc(OC)c3)C2)ncn1` (stereo unspecified), for which the INHIBITION was determined as 45.7%. For `Cc1ccc(-c2nc(CN3CCCCC3Cn3cncn3)no2)cc1` (stereo unspecified) the value was 21.5%. Take `CN(Cc1cc(Br)cn1C)C(=O)Cc1cccnc1`: the INHIBITION amounted to -91.4%. Next, `CN(C)CCN(C)C1CCN(C(C(=O)O)c2ccc(F)c(Cl)c2)CC1` (stereo unspecified): 34.9%; `CN(C)[C@@H]1CN(C(=O)COc2cccc(F)c2)C[C@H]1O`: 54.5%; `CC(C)C(NC(=O)NCCNc1ccccn1)c1cccs1` (stereo unspecified): 50.4%. Consider `CCOCC1c2c(cnn2CC2CC2)CCN1C(=O)c1ccncn1` (stereo unspecified), for which the INHIBITION is 6.72%.

In the case of `c1cc(CN2CCCC3(CCN(CC4CCCO4)CC3)C2)n[nH]1` (stereo unspecified), the INHIBITION came to 47.5%.

On to `CN1CCN(C=C2N=C(c3cc(-c4ccccc4F)n[nH]3)ON2)CC1`, for which the INHIBITION was found to be 49.4%. For `CSCC(=O)N1C[C@@H]2CC[C@H]1CN(Cc1ccccc1)C2` the value was -79.7%.

With `COc1cc(C)ccc1OCc1nc(C(=O)N2CCCC2)co1`, the INHIBITION worked out at 37.8%. As for `COCC1(CNC(=O)Nc2cc(F)ccc2OC)CCCC1`, the INHIBITION was found to be 51.4%.

With `COc1cc(C(C)NCc2cscn2)ccc1SC(F)F` (stereo unspecified), the INHIBITION turned out to be 27%.

`COCCOCC(=O)Nc1ccc(Br)cc1F`: the INHIBITION is -6.32%. Regarding `COCc1ncn2c1CN(C(=O)c1ccco1)CC2`, the INHIBITION was 4.57%.

With `Cc1ccc(C(=O)NC2CCOc3ccccc32)cc1S(C)(=O)=O` (stereo unspecified), the INHIBITION stood at 16.2%.

For the molecule `Cc1cc(C)nc(NC2CC(=O)N(C(C)(C)C)C2)n1` (stereo unspecified), the INHIBITION was 31.2%. With `CN(Cc1ccccc1)C(=O)Cn1nc(N2CCOCC2)ccc1=O`, the INHIBITION is listed as -28.7%. As to `Clc1ccc(CN2CCCC(Cn3cncn3)C2)c2ncccc12` (stereo unspecified), the INHIBITION is recorded as 35.1%. For `CN1CCCC1CNC(=O)CCCOc1cccc(F)c1` (stereo unspecified) the value was 11.5975%.

`c1coc(CN2CCOC3(COCCN(Cc4ccncc4)C3)C2)c1` (stereo unspecified): the INHIBITION is on record as 31.7%. `Cc1cc(-c2ccccc2C(=O)O)nc(C2CCCN(C(C)C)C2)n1` (stereo unspecified): the INHIBITION came out at 13%. For `O=C(NCCc1nncn1C1CC1)c1cc2ccccn2c1` the value was -22.3%; for `Cc1ccc(C2(CN3CCN(Cc4cncn4C)CC3)CC2)cc1`, -32.7%. Consider `Cn1cc(C2CCCN2C(=O)c2ccc(NC3CC3)nc2)cn1` (stereo unspecified), for which the INHIBITION is recorded as 22.25%. Take `Cc1cccnc1CN1CCN(C(=O)c2ccn(C(C)(C)C)c2)CC1`: the INHIBITION was 45%. With `Cc1cc(N2CCC(O)CC2)nc(C2CCCN2C)n1` (stereo unspecified), the INHIBITION was 9.6%. `CCCS(=O)(=O)N1C[C@@H]2COC[C@]2(CN2CCOCC2)C1`: the INHIBITION was 6.83%.

`CCC1CCCCN1C(=O)Cn1cnc(C#N)n1` (stereo unspecified): the INHIBITION was found to be 47.9%. For the molecule `CCC1(O)CCCN(c2ncnc3c2c(C)nn3C)C1` (stereo unspecified), the INHIBITION is 13.7%.

For `Cc1ccoc1C(=O)N1CCc2ncnc(-c3cnn(C)c3)c2CC1`, the INHIBITION is -49.8%.

Turning to `CCc1noc(CN2CCC(NC(=O)c3ccc(C)s3)CC2)n1`, the INHIBITION is recorded as -30%. As to `NC(=O)C1CCCN(Cc2c(-c3ccco3)[nH]c3ncccc23)C1` (stereo unspecified), the INHIBITION is on record as 61.4%.

For `Cc1c(I)cccc1C(=O)NCc1nnc[nH]1`, the INHIBITION was 51.5%. `CCOC1CCC2(CCN(C(=O)c3c[nH]cn3)CC2)c2ccccc21` (stereo unspecified): the INHIBITION was 51.4%. In the case of `CC(C)c1nn(C)c(N(C)C)c1CNCC(O)COc1ccccc1` (stereo unspecified), the INHIBITION is -37.2%. For `CC(C)C1CN(S(=O)(=O)N2CCCC2)CCCN1Cc1ccc(F)cc1` (stereo unspecified), the INHIBITION was determined as 65.3%. As for `Cc1ccc(N2CCN(Cc3ccccc3)C3(CCNCC3)C2=O)cn1`, the INHIBITION was found to be 8.31%. For `O=C1C(NS(=O)(=O)c2cccc(F)c2)CCN1Cc1ccccc1` (stereo unspecified) the value was -5.25%. With `CN(C)C[C@@H]1CCC[C@@H]2CN(c3ncccn3)C[C@@H]21`, the INHIBITION was 16.1%. For `Cc1nn(C)c(C)c1C1CCCN1CC(=O)NCc1ccccn1` (stereo unspecified) the value was 26.5%; for `CN(C(=O)c1ccccc1N(C)S(C)(=O)=O)c1ccc(C(C)(C)C)cc1`, 31.2%; for `N#CCCCS(=O)(=O)NC1(c2ccc(F)cc2)CC1`, 26.4%.

For `O=C(NC1CCC1)C1=NOC2(CCN(Cc3ccccc3)C2)C1` (stereo unspecified), the INHIBITION amounted to 57.9%. Next, `CC(C)Cc1cc(-c2cc(-c3ccc[nH]3)nc(N)c2C#N)n[nH]1`: 48.8%; `CC(=O)c1c(F)cccc1N1CCC(NS(=O)(=O)c2ccccc2)CC1`: 78%. Turning to `COc1cc(NCc2ccc(Cl)cc2)c(-c2nn[nH]n2)cc1OC`, the INHIBITION was determined as 22.6%. Take `CC(=O)Nc1nc(CN2CCOC(Cn3nc(C)cc3C)C2)cs1` (stereo unspecified): the INHIBITION was found to be 15.6%.

On to `Cc1ccc(N2CCCC(NCC3=Cc4ccccc4OC3)C2)nn1` (stereo unspecified), for which the INHIBITION is -4.94%. Regarding `CN(C)C(=O)N1CCC2(CC1)C(c1cnn(C)c1)CC(=O)N2C` (stereo unspecified), the INHIBITION was 39.2%. On to `COCc1ccc(C(=O)N2CCCN(Cc3ccc(F)cc3)CC2)s1`, for which the INHIBITION is 14.3%. Turning to `COc1ccc2cc(CNc3c(C)nn(C(C)C)c3C)ccc2c1`, the INHIBITION came to 62.8%.

Regarding `CN1CCN(C(=O)Cn2ccc3c(Cl)cccc32)CC1`, the INHIBITION amounted to -13.6%.

As for `COc1ccc(OCCN(C)c2cc(C)nc(N)n2)cc1`, the INHIBITION is listed as 45.4%. As for `c1cnc(N2CCCC3(CCN(CC4CCC4)C3)C2)nc1` (stereo unspecified), the INHIBITION turned out to be 55.5%. With `O=C(c1ccco1)N1CCC2(CCC(=O)N2Cc2ccncc2)CC1`, the INHIBITION is reported as 8.74%. Turning to `Cc1ncsc1-c1nnc(C2CCN(Cc3cccc(F)c3F)CC2)o1`, the INHIBITION was 54.5%. Take `CN1CCN(c2ccccc2NC(=O)NCCc2ccccc2)CC1`: the INHIBITION is 64.3%. Regarding `CCCNC(=O)c1cc2c(s1)CCN2c1ncccn1`, the INHIBITION was 4.98%. For `CCCSc1ncc(CN(C)CCN2CCCCC2)cn1`, the INHIBITION turned out to be 32.3%. As for `Cc1ccc(N2CC[C@H]3C[C@H](C(=O)NCc4ccco4)O[C@H]3C2)nn1`, the INHIBITION is given as 14.5%. For `CN(C)C(=O)C1CN(Cc2cscn2)CCN(S(C)(=O)=O)C1` (stereo unspecified) the value was 37%; for `Cn1nccc1-c1nc2c(cc1C(=O)O)CCN(CC1CC1)CC2`, -10.3%; for `N#Cc1ccccc1N1CCCN(C(=O)CCc2ccsc2)CC1`, 19.2%. For `CS(=O)(=O)N[C@@H]1CCO[C@]2(CCN(C(=O)C3=CCCC3)C2)C1` the value was 21%.
